Measurements reported in the supplement of paper PMC6555819.

Columns and labels:
Assay in all cases: PBM binding z-score (relative to random genomic background probes); higher = stronger binding; sequences stand for … in GC…GCGATTGACAGCGTAGAATGAAGG
[1] = system: FXR:RXRa (NR concentration 270 nM, RXRa partner concentration 90 nM)
In short: (§1)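 Random background probes are the reference for binding z-scores. These scores derive from regression-normalized fluorescence on custom Agilent 4×180K protein-binding microarrays incubated 1 h with ligand-free nuclear receptor dimers. Binding was detected with antibodies against each partner (one per run).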

[2] = system: LXRa:RXRa (NR concentration 270 nM, RXRa partner concentration 90 nM)
In short: as §1

[3] = system: LXRa homodimer (NR concentration 270 nM)
In short: as §1

[4] = system: LXRb:RXRa (NR concentration 270 nM, RXRa partner concentration 90 nM)
In short: as §1

[5] = system: LXRb homodimer (NR concentration 270 nM)
In short: as §1

[6] = system: PPARa:RXRa (NR concentration 270 nM, RXRa partner concentration 90 nM)
In short: as §1

[7] = system: PPARg:RXRa (NR concentration 180 nM, RXRa partner concentration 90 nM)
In short: as §1

[8] = system: PPARg:RXRa 270nM:90nM, anti-RXR (NR concentration 270 nM, RXRa partner concentration 90 nM)
In short: as §1

[9] = system: PPARg:RXRa 30nM:10nM, anti-RXR (NR concentration 30 nM, RXRa partner concentration 10 nM)
In short: as §1

[10] = system: PPARg:RXRa 90nM:30nM, anti-RXR (NR concentration 90 nM, RXRa partner concentration 30 nM)
In short: as §1

[11] = system: PPARg:RXRa DBDmut IVT, anti-RXR (DBD mutation: RXRa K156A/R161A, NR concentration 270 nM, RXRa partner concentration 90 nM)
In short: as §1

[12] = system: PPARg:RXRa IVT, anti-PPARg (NR concentration 270 nM, RXRa partner concentration 90 nM)
In short: as §1

[13] = system: PPARg DBDmut:RXRa IVT, anti-PPARg (DBD mutation: PPARg1 K132A/R137A, NR concentration 270 nM, RXRa partner concentration 90 nM)
In short: as §1

[14] = system: PPARg DBDmut IVT, anti-PPARg (DBD mutation: PPARg1 K132A/R137A, NR concentration 270 nM)
In short: as §1

[15] = system: PPARg homodimer (NR concentration 180 nM)
In short: as §1

[16] = system: PXR:RXRa (NR concentration 270 nM, RXRa partner concentration 90 nM)
In short: as §1

[17] = system: PXR homodimer (NR concentration 270 nM)
In short: as §1

[18] = system: RARa:RXR (NR concentration 270 nM, RXRa partner concentration 90 nM)
In short: as §1

[19] = system: RARa homodimer (NR concentration 270 nM)
In short: as §1

[20] = system: RARb:RXRa (NR concentration 270 nM, RXRa partner concentration 90 nM)
In short: as §1

Sequence | PBM binding z-score [1] | PBM binding z-score [2] | PBM binding z-score [3] | PBM binding z-score [4] | PBM binding z-score [5] | PBM binding z-score [6] | PBM binding z-score [7] | PBM binding z-score [8] | PBM binding z-score [9] | PBM binding z-score [10] | PBM binding z-score [11] | PBM binding z-score [12] | PBM binding z-score [13] | PBM binding z-score [14] | PBM binding z-score [15] | PBM binding z-score [16] | PBM binding z-score [17] | PBM binding z-score [18] | PBM binding z-score [19] | PBM binding z-score [20]
TCTCGGTGGACACGAAAGGTCAGAGCTCGACATC | 2.46 | 3.58 | 2.21 | 3.1 | -0.0844 | 3.69 | 1.16 | 2.93 | 2.55 | 2.78 | 1.22 | 1.82 | -0.273 | -0.543 | 3.39 | 3.87 | 0.441 | 4.59 | -0.0957 | 3.86
TCACGGAGGACACGAAAGGTCAGAGCTCGACATC | 3.04 | 4.14 | 3.14 | 3.07 | -0.784 | 3.5 | 1.48 | 2.62 | 2.28 | 2.43 | 1.84 | 1.63 | -0.581 | -0.261 | 2.1 | 4.03 | 0.408 | 4.8 | 1.27 | 4.28
CGAACTAGGTCATTGGCAGGACAGTGAATAGTAA | 4.29 | 2.62 | 0.219 | 1.66 | -0.306 | 4.73 | 7.68 | 6.26 | 3.37 | 5.72 | 8.14 | 8.31 | 3.04 | 0.566 | 1.51 | 1.61 | -0.0888 | 2.11 | 0.516 | 3.71
GCATATAGGTAATACAAGGTGAAAGTTCGATTGT | 1.05 | 2.54 | 0.814 | 1.37 | -0.201 | 2.67 | 3.47 | 4.13 | 2.29 | 3.58 | 3.93 | 3.61 | 1.22 | 1.17 | 1.2 | 1.86 | 0.639 | 2.6 | 1.1 | 0.778
CCTAGCAGGCCAATCTGGGTCACTTAAGGCTTGA | 0.716 | 1.48 | -0.236 | 0.733 | -0.723 | 2.96 | 1.68 | 2.03 | -0.218 | 1.33 | 4.27 | 5.04 | 0.275 | -0.588 | 1.03 | 1.16 | -0.589 | 1.62 | -0.727 | 1.55
CCTATTAGTTGACCATAGGGGCAACCGAAGCTCG | 0.589 | 0.362 | 0.304 | 0.153 | 0.195 | 0.245 | 0.395 | 0.309 | -0.142 | 0.113 | 0.502 | 0.611 | 0.353 | -0.128 | 1.32 | 0.256 | 0.563 | 0.446 | 1.9 | 0.983
GGAACGAGAGCATTCGAGTTGATAGCATGGCGAT | -0.374 | -1.05 | -0.97 | -1.11 | -1.55 | -0.713 | 0.37 | -0.536 | -0.607 | -0.728 | 0.00852 | -0.503 | -0.558 | -0.483 | -1.19 | 0.237 | -0.766 | -0.817 | -0.746 | -0.633
